PubChem BioAssay (EPA / NIEHS)
Results filed as inconclusive are left out. Active and inactive are the calls of the source. How the source made its calls: active means hit-call score of the fitted dose curve at least 0.9, where 1 is the maximum; inconclusive means response in the unintended direction; inactive means score below 0.9.

The compounds below were run against Estrogen receptor (Homo sapiens) (UniProt P03372) (assay: CCTE_Deisenroth_AIME_384WELL_LUC_Inactive: CCTE's 384-well Estrogen Receptor Transactivation Assay without AIME metabolic competence (ERTA luciferase; metabolism negative), Deisenroth Lab (AID 2284038);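 further: hits raise estrogen receptor luciferase signal so potencies reflect agonists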).
Chain of Estrogen receptor (Homo sapiens) (P03372 whole entry, looked up): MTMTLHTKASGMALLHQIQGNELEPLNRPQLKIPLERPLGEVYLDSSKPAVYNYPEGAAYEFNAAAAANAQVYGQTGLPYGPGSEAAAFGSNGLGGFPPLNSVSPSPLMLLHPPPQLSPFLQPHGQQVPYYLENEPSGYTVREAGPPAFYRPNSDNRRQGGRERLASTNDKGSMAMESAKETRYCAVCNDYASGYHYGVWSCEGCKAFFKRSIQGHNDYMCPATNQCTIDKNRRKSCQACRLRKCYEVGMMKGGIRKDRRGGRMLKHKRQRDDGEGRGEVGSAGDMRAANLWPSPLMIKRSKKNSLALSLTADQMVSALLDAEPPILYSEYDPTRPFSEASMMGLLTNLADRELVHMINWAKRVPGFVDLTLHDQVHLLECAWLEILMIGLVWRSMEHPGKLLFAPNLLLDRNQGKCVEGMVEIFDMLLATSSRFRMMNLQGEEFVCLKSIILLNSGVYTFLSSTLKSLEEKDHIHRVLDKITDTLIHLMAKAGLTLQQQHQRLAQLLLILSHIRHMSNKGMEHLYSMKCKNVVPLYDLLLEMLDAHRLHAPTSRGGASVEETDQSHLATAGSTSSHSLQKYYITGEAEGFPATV
Description: CCTE_Deisenroth_AIME_384WELL (AIME metabolism assay) is a cell-based, single-readout assay that uses VM7Luc4E2, a human mammary gland/breast cell line, with measurements taken at 24 hour after chemical dosing in a 384-well plate.CCTE_Deisenroth_AIME_384WELL_LUC_Inactive is one of four assay components measured or calculated from the CCTE_Deisenroth_AIME_384WELL assay. It is designed to make measurements of luciferase induction, a form of inducible reporter, as detected with bioluminescence signals by luciferase-coupled ATP quantitation technology.CCTE_Deisenroth_AIME_384WELL_LUC_Inactive is a component of the CCTE_Deisenroth_AIME_384WELL assay that measures the effect of retroftting the VM7Luc ERTA assay with the Alginate Immobolization of Metabolic Enzymes (AIME) metabolism method. AIME is optimized to impart phase I hepatic metabolism using phenobarbital/beta-naphthoflavone induced hepatic S9 from male Sprague Dawley rats. Parent chemicals are incubated for 2 hours in the AIME assay prior to transfer to the VM7Luc ERTA assay plate. […] This endpoint evaluates reporter induction in metabolism negative mode. Using a type of inducible reporter in VM7Luc cells, gain-of-signal activity can be used to understand changes in the reporter gene as they relate to xenobiotic metabolism and the gene ESR1. This assay endpoint, CCTE_Deisenroth_AIME_384WELL_LUC_Inactive, was analyzed in the positive analysis fitting direction relative to 17beta-estradiol as the positive control in the ERTA assay. To generalize the intended target to other relatable targets, this assay endpoint is annotated to the nuclear receptor intended target family, where the subfamily is steroidal.
The AIME procedure consists of a preparative "pre-stamping" step using a barium chloride/poly-L-lysine (PLL) solution followed by "stamping" the lid in alginate-hepatic S9 (metabolism positive) or alginate-water (metabolism negative) to form microspheres. Once stamping is completed, the AIME lids are placed in duplicate microplates (metabolism positive or negative) containing chemical solutions and incubated for two hours to facilitate metabolic reactions. The conditioned medium, containing parent chemical or metabolites, is then transferred to the cell-based VM7Luc Estrogen Receptor Transactivation Assay (ERTA) for 24 hours. A typical experimental design tests a 10-point concentration series (0.002 - 200 uM) for 8 compounds (96-well format)1 or 32 compounds (384-well format)2 in single technical replicate. AIME assay controls include trans-stilbene (bioactivated control) and ethylparaben (bioinactivated control). ERTA assay plate controls include 17-beta estradiol (positive control) and DMSO (solvent control). Experiments typically comprise a minimum of four experimental replicates (n=4).

Row | Compound | outcome | AC50
1 | COc1ccc([N+](=O)[O-])cc1N | inactive | 
2 | OCCC(F)(F)C(F)(F)C(F)(F)C(F)(F)C(F)(F)C(F)(F)C(F)(F)C(F)(F)F | inactive | 
3 | CN1CCC[C@H]1c1cccnc1 | inactive | 
4 | CCCCCCCCCCCCCCCS(=O)(=O)Oc1ccccc1 |  | 9.6 µM (active)
5 | ClC1=C(Cl)C(Cl)(Cl)C(Cl)=C1Cl | inactive | 
6 | Cc1ccc(S(=O)(=O)O)c(C)c1 | inactive | 
7 | CCCCC(CC)COC(=O)CCCCC(=O)OCc1ccccc1 (centres undefined) | inactive | 
8 | CCN(CC)CCNc1ccc(CNC=O)c2sc3ccc(OC)cc3c(=O)c12 |  | 26.2 µM (active)
9 | OC1CCCCC1 | inactive | 
10 | OCCC(F)(F)C(F)(F)C(F)(F)C(F)(F)C(F)(F)C(F)(F)F | inactive | 
11 | CC#C[C@]1(O)CC[C@H]2[C@@H]3CCC4=CC(=O)CCC4=C3[C@@H](c3ccc(N(C)C)cc3)C[C@@]21C | inactive | 
12 | COCC(C)OCC(C)O (centres undefined) | inactive | 
13 | COC(=O)CCCCC(=O)OC | inactive | 
14 | CCCCCCCC(=O)O | inactive | 
15 | N#C[C@@H]1CC(F)(F)CN1C(=O)CNC1CC2CCC(C1)N2c1ncccn1 (some centres undefined) | inactive | 
16 | O=C(O)c1ccccc1C(c1ccc(O)cc1)c1ccc(O)cc1 |  | 98.9 µM (active)
17 | CCCCCCC(=O)O | inactive | 
18 | CCCCOCCO | inactive | 
19 | CCCCCCCCC(=O)O | inactive | 
